In assay [1] the target is Voltage-gated inwardly rectifying potassium channel KCNH2 (Homo sapiens) (UniProt Q12809). Nature of the assay: Human Ether-a-go-go-Related Gene (hERG) channel small molecule antagonists: fluorescence cell-based qHTS assay (AID 1671200).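 Further: hERG-expressing U2OS cells given a thallium stimulus after FluxOR II dye loading.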 To be noted: hERG-U2OS cells, FluxOR thallium flux fluorescence; series mostly up to 76.8 µM. The method, boiled down: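 hERG-U2OS cells plated overnight at 37 C, loaded with FluxOR II dye 1 h at RT in dark; after 10 min, thallium stimulus added. Fluorescence (480/540 nm) read kinetically for 2 min at 1 s intervals.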

Assay [2] addresses Cytochrome P450 3A4 (Homo sapiens) (UniProt P08684). As to the kind of experiment: Cytochrome P450 Family 3 Subfamily A Member 4 (CYP3A4) small molecule antagonists: luciferase reporter qHTS assay (AID 1671201). Further: potency means the concentration at half of the fitted maximal effect. To be noted: P450-Glo CYP3A4 enzyme, luciferin luminescence, 1 h; series mostly up to 115 µM. The method, boiled down: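 P450-Glo CYP3A4 luminescent assay: compounds preincubated 10 min at room temperature with enzyme and proluciferin substrate, NADPH regeneration added, 1 h room-temperature reaction, stopped with luciferin detection reagent; luminescence read after 20 min. Ketoconazole positive control.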

Assay [3] addresses Cytochrome P450 1A2 (Homo sapiens) (UniProt P05177). Nature of the assay: Cytochrome P450 Family 1 Subfamily A Member 2 (CYP1A2) small molecule antagonists: luciferase reporter qHTS assay (AID 1671199). Further: potency means the concentration at half of the fitted maximal effect. Particulars: P450-Glo CYP1A2 enzyme, luciferin luminescence, 1 h; series mostly up to 53 µM. The method, boiled down: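 P450-Glo CYP1A2, 1536-well qHTS: enzyme/proluciferin substrate + cpd (DMSO), 10 min RT; NADPH regen, 1 h RT; detection reagent, 20 min; luminescence, RLU.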

Several values for one entry are separate records, joined by “and”; a condition that tells them apart may be missing. Equal values may be shown once. Records with an inconclusive call do not appear. Entries that show only a call come without a potency. Activity calls are given as the source filed them. The call rests on the fitted dose curve; in most records, active means well fitted curve in the direction sought with a large enough effect in the repeat runs; inconclusive means weak or mixed curves; inactive means no such curve, though single readings can be large; an effect the other way counts as inactive or inconclusive.
Further: nearly all actives have a fitted effect of over 50% in size.

Cytochrome P450 1A2 (Homo sapiens), sequence (P05177 whole entry, looked up): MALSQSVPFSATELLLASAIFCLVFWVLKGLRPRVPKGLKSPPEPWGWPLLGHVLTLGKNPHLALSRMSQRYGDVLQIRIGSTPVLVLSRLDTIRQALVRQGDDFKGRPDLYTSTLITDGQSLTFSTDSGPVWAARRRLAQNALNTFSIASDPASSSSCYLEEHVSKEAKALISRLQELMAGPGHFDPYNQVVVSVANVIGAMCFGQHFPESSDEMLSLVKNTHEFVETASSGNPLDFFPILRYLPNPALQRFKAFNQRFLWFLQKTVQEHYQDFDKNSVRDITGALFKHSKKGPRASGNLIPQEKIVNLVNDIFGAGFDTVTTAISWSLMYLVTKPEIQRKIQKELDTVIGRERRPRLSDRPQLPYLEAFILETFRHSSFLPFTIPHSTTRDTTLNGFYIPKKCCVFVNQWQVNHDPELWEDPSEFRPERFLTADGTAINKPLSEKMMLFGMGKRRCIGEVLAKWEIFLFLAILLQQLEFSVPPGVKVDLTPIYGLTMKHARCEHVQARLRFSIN
Voltage-gated inwardly rectifying potassium channel KCNH2 (Homo sapiens), sequence (Q12809 whole entry, looked up): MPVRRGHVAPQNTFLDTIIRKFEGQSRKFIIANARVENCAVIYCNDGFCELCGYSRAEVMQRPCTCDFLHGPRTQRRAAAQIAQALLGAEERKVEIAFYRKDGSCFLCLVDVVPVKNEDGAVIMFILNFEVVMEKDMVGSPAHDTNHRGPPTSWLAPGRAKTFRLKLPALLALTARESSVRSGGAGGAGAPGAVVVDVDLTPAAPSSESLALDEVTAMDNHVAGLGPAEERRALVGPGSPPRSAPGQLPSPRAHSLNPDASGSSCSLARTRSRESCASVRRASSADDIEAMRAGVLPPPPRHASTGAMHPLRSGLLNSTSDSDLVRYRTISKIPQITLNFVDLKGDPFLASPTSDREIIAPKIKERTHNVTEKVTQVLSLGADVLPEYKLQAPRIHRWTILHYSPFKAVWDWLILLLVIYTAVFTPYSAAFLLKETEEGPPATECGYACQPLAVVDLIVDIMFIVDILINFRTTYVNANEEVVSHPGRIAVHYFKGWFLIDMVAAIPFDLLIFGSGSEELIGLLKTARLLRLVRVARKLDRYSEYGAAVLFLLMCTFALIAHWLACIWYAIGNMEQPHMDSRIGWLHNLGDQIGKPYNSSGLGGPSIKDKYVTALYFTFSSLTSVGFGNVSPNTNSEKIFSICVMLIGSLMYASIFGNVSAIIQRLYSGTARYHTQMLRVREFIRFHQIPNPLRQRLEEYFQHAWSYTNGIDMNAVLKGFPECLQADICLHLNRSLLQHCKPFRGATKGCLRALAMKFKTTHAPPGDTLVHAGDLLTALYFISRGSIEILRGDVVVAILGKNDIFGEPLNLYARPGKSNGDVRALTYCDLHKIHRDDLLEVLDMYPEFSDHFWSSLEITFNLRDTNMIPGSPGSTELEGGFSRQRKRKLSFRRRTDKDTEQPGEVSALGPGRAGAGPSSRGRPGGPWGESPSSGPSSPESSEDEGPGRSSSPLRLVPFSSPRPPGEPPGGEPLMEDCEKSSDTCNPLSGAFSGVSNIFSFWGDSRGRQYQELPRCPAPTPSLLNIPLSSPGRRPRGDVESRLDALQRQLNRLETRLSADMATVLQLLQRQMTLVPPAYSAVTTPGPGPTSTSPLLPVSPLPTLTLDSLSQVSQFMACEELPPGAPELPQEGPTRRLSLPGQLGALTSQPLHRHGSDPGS
Cytochrome P450 3A4 (Homo sapiens), sequence (P08684 whole entry, looked up): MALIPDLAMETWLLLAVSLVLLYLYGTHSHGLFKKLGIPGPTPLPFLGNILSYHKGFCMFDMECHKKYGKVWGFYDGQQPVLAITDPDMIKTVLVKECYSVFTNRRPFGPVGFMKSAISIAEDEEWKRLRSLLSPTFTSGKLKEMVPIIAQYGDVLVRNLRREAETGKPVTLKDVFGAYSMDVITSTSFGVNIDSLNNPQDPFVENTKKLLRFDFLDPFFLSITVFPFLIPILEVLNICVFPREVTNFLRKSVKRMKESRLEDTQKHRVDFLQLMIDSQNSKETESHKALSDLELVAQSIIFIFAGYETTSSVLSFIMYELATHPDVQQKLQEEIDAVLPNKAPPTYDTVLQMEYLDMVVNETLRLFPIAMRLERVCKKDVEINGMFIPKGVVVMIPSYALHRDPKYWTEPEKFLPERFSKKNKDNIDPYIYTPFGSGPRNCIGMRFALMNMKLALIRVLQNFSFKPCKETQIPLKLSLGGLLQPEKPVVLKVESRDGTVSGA

As to `CC(C)(C)NC(=O)[C@@H]1CN(Cc2cccnc2)CCN1C[C@@H](O)C[C@@H](Cc1ccccc1)C(=O)N[C@H]1c2ccccc2C[C@H]1O`, the Potency result in assay [1] is “inactive”. Consider `O=C(O)c1cccc(C(=O)O)c1`, for which the Potency entry in assay [1] and in assay [2] was “inactive” throughout. On to `O=C(O)CP(=O)(O)O`, for which the Potency entry in assay [1] and in assay [2] was “inactive” in each case. In the case of `NC(N)=Nc1nc(CSCC/C(N)=N/S(N)(=O)=O)cs1`, the Potency result in assay [3] and in assay [2] was “inactive” throughout.

On to `Cc1cccc2n[nH]nc12`, for which the Potency result in assay [1] and in assay [2] was “inactive” each time. As for `Cc1cc(C(C)(C)C)c(O)c(C(C)(C)C)c1`, the Potency entry in assay [3], in assay [1] and in assay [2] was “inactive” throughout.

For `CC(N)=O`, the Potency result in assay [1] and in assay [2] was “inactive” throughout.

As for `CCn1cc(C(=O)O)c(=O)c2cc(F)c(N3CCNC(C)C3)c(F)c21` (centres undefined), the Potency result in assay [3] and in assay [2] was “inactive” each time. Turning to `Cc1cccc([N+](=O)[O-])c1C(=O)O`, the Potency result in assay [1] and in assay [2] was “inactive” throughout. With `Nc1ccc2cc3ccccc3cc2c1`, the Potency in assay [3] is 4.06 µM (active) and 2.24 µM (active); in assay [2], 9.1 µM (active) and 12.6 µM (active). In assay [1], the Potency result is “inactive”. Consider `CCCN[C@H]1CCc2nc(N)sc2C1`, for which, in assay [1], the Potency entry is “inactive”. As for `O=C(OCc1ccccc1)c1ccc(O)cc1`, the Potency result in assay [1] was “inactive”.

As for `CC[C@]1(O)C[C@@H]2CN(CCc3c([nH]c4ccccc34)[C@@](C(=O)OC)(c3cc4c(cc3OC)N(C)[C@H]3[C@@](O)(C(=O)OC)[C@H](OC(C)=O)[C@]5(CC)C=CCN6CC[C@]43[C@@H]65)C2)C1`, the Potency entry in assay [1] is “inactive”.
